Source: PubChem BioAssay
MCF10A rereplic – inducers of DNA re-replication in MCF 10A breast cells; MCF 10A DNA re-replication, Hoechst nuclear intensity, 48 h; Potency, µM (titrated, usually from 46.1 µM), most hits filed as activators; actives 2.9% (n = 350,000); AID 624296; note: nearly all actives have a fitted effect of over 50% in size
IL-1B inflam inh – inhibitors of inflammasome signaling (IL-1 beta secretion) | THP-1 LPS/ATP IL-1B secretion, AlphaLISA, 16 h; hits give low values | activity change, % at 57.5 µM | actives 4.7% (n = 360,000); in the data active = activity change below about -50%; inconclusive = mostly about -30% to -49%
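THP-1 cells pretreated 1 hr with compounds (up to 57.5 uM final), then stimulated with LPS (250 ng/mL final) plus ATP (1.25 mM final); secreted IL-1B measured by AlphaLISA after 16 hr, decreased signal indicating inhibition.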
Chronic BCR inh – blocks chronic active B-cell receptor signaling; ABC-DLBCL IkBa-CBG/CBR reporter, luminescence ratio, 4 h; actives 0.05% (n = 340,000); Potency, µM (top dose mostly 46.1 µM), usual class: inhibitors; AID 493014; active = well fitted inhibition curve with a large enough effect in the signal ratio, with a control signal flat, not every such curve was filed as active; inconclusive = small, poorly fitted or top-dose-only effect, or effect the other way, or a change in a side signal; the % refers to the signal ratio
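TMD8 human ABC-DLBCL cells with doxycycline-inducible IκBα–green luciferase fusion and unfused red luciferase, in 0.5% FBS medium; compounds up to 46 uM, 4 h at 37C. Green/red luminescence ratio, filter-overlap corrected, fitted to concentration-response curves.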
SW480 rereplic – inducers of DNA re-replication in SW480 colon cancer cells | SW480 DNA re-replication, Hoechst DNA content imaging, 48 h | Potency, µM (highest dose often 46.1 µM), hits mostly activators | actives 1.8% (n = 340,000); note: nearly all actives have a fitted effect of over 55% in size
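Compounds, transferred as 23 nL by pin tool, were incubated with cells for 48 hr; DNA content per nucleus was then quantified by Hoechst staining and fluorescence plate imaging.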
TDP1 cell CPT – growth inhibition of DT40 Tdp1-/-;hTDP1 cells with camptothecin (screen for TDP1 inhibitors). chicken DT40 Tdp1-/-;hTDP1 cells + 20 nM CPT, ATP luminescence, 48 h. AID 686979. actives 12% (n = 420,000). Potency, µM (top dose mostly 46.2 µM), actives largely listed as inhibitors; note: nearly all actives have a fitted effect of over 55% in size
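Cell growth measured by CellTiter-Glo luminescence after a minimum 48 h, 37 C compound exposure with 20 nM CPT in Tdp1-knockout DT40 cells stably expressing hTDP1, seeded 400/well; qHTS titration format.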
TDP1 cell noCPT – qHTS for Inhibitors of human tyrosyl-DNA phosphodiesterase 1 (TDP1): qHTS in cells in absence of CPT; actives 15% (n = 420,000); DT40 Tdp1-/- hTDP1 cells, no CPT, ATP luminescence, 48 h; AID 686978, 2013; Potency, µM (highest dose often 46.2 µM), actives largely listed as inhibitors; note: nearly all actives have a fitted effect of over 55% in size
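Chicken DT40 Tdp1-/- cells complemented with human TDP1, screened without camptothecin (DMSO vehicle only), 400 cells/well. Compounds pin-transferred, cells incubated at 37 °C for at least 48 hr. Growth read as ATP-dependent luminescence (CellTiter-Glo, 30 min at RT).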
Numbers stand for hits; n = inactive; u = inconclusive; x = no result given. Hits are enriched below; roughly 19% of the tested compounds scored in any of these assays. Unless noted, calls come from the whole dose curve; as a rule, active = well fitted curve in the direction sought with a large enough effect; inconclusive = small, poorly fitted or top-dose-only effect, or another doubt; inactive = no such curve, though single readings can be large; an effect the other way counts as inactive or inconclusive.

SMILES | MCF10A rereplic | IL-1B inflam inh | Chronic BCR inh | SW480 rereplic | TDP1 cell CPT | TDP1 cell noCPT
O=C(CSc1ccccc1C(=O)NCc1ccccc1)NC12CC3CC(CC(C3)C1)C2 | u | u | n | u | u | 29µM
CCCn1nc(NC(=O)C(C)(C)C)c2cc3cc(OC)ccc3nc21 | 14.6µM | n | u | 20.6µM | n | n
Cc1ccc(N=C2NC(=O)/C(=C/c3cccs3)S2)cc1C | 16µM | n | n | n | 13µM | 10µM
CC(C)C(=O)Nc1ccccc1C(=O)OCc1cc(=O)n2nc(C3CC3)sc2n1 | x | x | x | x | n | u
CCCCCC1C(=O)CCC1CC(=O)O (stereo not given) | x | x | x | x | n | n
O=C(CSc1nnnn1-c1ccccc1)CSc1nnnn1-c1ccccc1 | n | n | n | n | u | u
C/C(=N\Nc1nc(Cl)c(Cl)cc1Cl)c1ccc(S(=O)(=O)NCc2ccco2)cc1 | u | n | u | u | u | 21µM
O=C(OCC1OC(n2cc(Br)c(=O)[nH]c2=O)C(Br)C1O)c1ccccc1 (stereo not given) | n | n | n | n | n | u
C=CCn1c(O)c(N=NC(=S)Nc2ccc(OC)c(Cl)c2)c2ccccc21 | u | n | n | n | 4.61µM | 2.59µM
COc1ccc(-c2nonc2NC(=O)c2ccco2)cc1OC | n | n | n | n | n | n
Cc1sc(NC(=O)c2ccco2)c(CN2CCN(c3ccccc3)CC2)c1C | n | n | n | u | 15µM | 10µM
Cc1nc2nc(NC(=O)c3ccc(C(C)(C)C)cc3)[nH]n2c(=O)c1Cc1ccccc1 | x | x | x | x | n | n
O=c1c(O)cc(C2Oc3cc(O)cc(O)c3CC2O)cc2c(C3Oc4cc(O)cc(O)c4CC3O)cc(O)c(O)c12 (stereo not given) | x | x | x | x | 4.61µM | 3.26µM
CCCCC(=O)Oc1c(S(=O)(=O)c2ccccc2)c(C)nn1C(C)(C)C | u | -77 | n | n | n | u
CC(C)C[C@@H](CN1CCC[C@@H]1CN1C(=S)NC[C@@H]1Cc1ccc(O)cc1)N1C[C@H](Cc2ccc(O)cc2)N(CC2CCCCC2)C1=S | x | -80 | x | x | 18µM | 16µM
COC(=O)c1ccc(Cn2cnc3nc4c(cc3c2=O)CCCC4)cc1 | x | x | x | x | n | n
F[B-](F)(F)COc1ccccc1 | n | n | x | n | n | n
O=C(COc1ccccc1Br)NC(=O)NC1CCCC1 | n | n | n | 15µM | n | n
Cc1ccc2c(c1)COc1c3ccc(C(=O)N4CCCCC4)cc3nn1-2 | n | n | n | n | 21µM | 26µM
CCOc1cc(/C=N/NC(=O)c2nn(C)cc2Br)ccc1OCc1ccccc1Cl | n | n | u | u | 21µM | 16µM
Cc1cccc(NC(=O)CC2C(=O)NC3CCCCC3N2C(=O)c2ccccc2Cl)c1 (stereo not given) | n | n | n | n | n | n
COc1cccc(OC)c1C(=O)Nc1ccc(-c2nc3ncccc3o2)cc1 | x | x | x | x | n | u
COc1ccccc1N1CCN(C(=O)c2ccc(Cl)c(S(=O)(=O)N3CCOCC3)c2)CC1 | n | n | n | u | 26µM | u
Cc1c(C(=O)Nc2ccc(Br)cc2F)sc2ncnc(N(C)C3CCCCC3)c12 | x | x | n | x | n | n
CC(O)(c1ccc(F)c(F)c1)c1nc(-c2ccc3ccccc3c2)cs1 (stereo not given) | x | n | x | x | 18µM | u
SMILES | MCF10A rereplic | IL-1B inflam inh | Chronic BCR inh | SW480 rereplic | TDP1 cell CPT | TDP1 cell noCPT
O=C1CC(=C(c2ccccc2)c2ccccc2)C(=O)N1CCCCN1CCN(c2ccccc2)CC1 | u | u | u | u | 15µM | 9.2µM
CCC(C)NC(=O)Cn1c(=O)n(-c2ccc(C)c(C)c2)c(=O)c2c3c(sc21)CCCCC3 (stereo not given) | x | x | x | x | n | n
COc1cc2c(c(OC)c1OC)C(=O)CC2 | n | n | n | n | n | n
CCCS(=O)(=O)NC(=O)C1(C)CCCN(C(=O)c2ccc(C#N)cc2)C1 (stereo not given) | x | n | x | x | n | n
Cc1cc2nc(-c3cccc(NC(=O)c4ccc(Br)o4)c3C)oc2cc1C | n | n | u | n | u | 23µM
COc1ccc2c(CN3CCN(c4ccc(Cl)c(Cl)c4)CC3)cc(=O)oc2c1 | x | n | x | x | 21µM | 13µM
CC1(C2CC2)NC(=O)N(CC(=O)N2CCN(c3ccccc3Cl)CC2)C1=O (stereo not given) | n | n | n | n | n | u
COc1cc(NC(=O)c2cc3ccccc3o2)ccc1NC(=O)c1ccco1 | u | n | n | u | n | n
Cc1noc(C)c1COc1ccccc1C(=O)N1CCN(S(=O)(=O)c2ccccc2Br)CC1 | n | n | x | u | 16.4µM | 20.6µM
CCCn1c(NCc2ccccc2NS(=O)(=O)c2ccc(C)cc2)nc2ccccc21 | 10.3µM | n | n | u | u | 16.4µM
CCOc1cccc(-c2c(C(=O)N/N=C/c3ccc(C)o3)nnn2-c2nonc2N)c1 | n | n | n | n | n | n
CCOC(=O)[C@@H](C)NS(=O)(=O)N(Cc1ccccc1)[C@H](C(=O)OC)C(C)C | n | n | n | u | u | u
O=C(NCCOc1nc(N2CCOCC2)nc(N2CCOCC2)n1)Nc1ccccc1 | n | n | n | n | n | u
Cc1cc(C(=O)NC(=S)Nc2ccccc2N2CCCC2)ccc1[N+](=O)[O-] | n | n | n | u | n | n
COc1cc2[nH]c(=S)nc(NCc3ccc(Cl)cc3)c2cc1OC | n | n | n | n | u | u
Cc1cc(OCC(=O)Nc2cc(-c3nn4c(C)nnc4s3)ccc2C)ccc1Cl | n | n | n | n | 4.1µM | u
C=CCc1cccc(/C=N/n2cnnc2)c1O | n | n | n | n | n | u
CCCn1c(SCC(=O)N(CC)c2c(N)n(Cc3ccccc3)c(=O)[nH]c2=O)nnc1-c1ccncc1 | n | n | x | n | n | n
C=CCNc1ncnc2c1ncn2[C@H]1CN(Cc2ccc(F)cc2)C[C@@H](CO)O1 | x | n | x | x | u | u
CCN(CC)C(=O)CSc1nc2cc3c(cc2c(=O)n1CCCC(=O)NCCc1ccc(OC)c(OC)c1)OCO3 | n | u | n | n | u | 18µM
Cc1ccc2nc(-c3cccnc3)cc(C(=O)N3CCN(c4ccc([N+](=O)[O-])cc4)CC3)c2c1 | n | n | n | n | 16µM | 18µM
